Most compounds without a hit are left out; they make up all but 8.9% or so of the library.
MCF10A rerep = A quantitative high throughput screen for small molecules that induce DNA re-replication in MCF 10a normal breast cells; MCF 10A DNA re-replication, Hoechst nuclear intensity, 48 h; Potency, µM (titrated, usually from 46.1 µM), without a hit: at the highest dose activity, positive = re-replication, usual class: activators; hit rate 2.9% among 350,000; AID 624296, 2012; note: potency is the fitted concentration of half-maximal effect; % of control where 0% means no effect; nearly all actives have a fitted effect of over 50% in size
D3 antag = qHTS of D3 Dopamine Receptor Antagonist: qHTS | AID 652054, 2013 | D3R cells, DiscoveRx beta-arrestin luminescence, antagonist mode; active compounds read low | max response, negative = inhibition, % | hit rate 2.5% among 360,000; in the data active = max response below about -50%; inconclusive = no clear call, values can overlap the other calls; note: % is set by controls: 0 for no effect and ±100 for the full control effect
Target sequence (P35462 whole entry, looked up): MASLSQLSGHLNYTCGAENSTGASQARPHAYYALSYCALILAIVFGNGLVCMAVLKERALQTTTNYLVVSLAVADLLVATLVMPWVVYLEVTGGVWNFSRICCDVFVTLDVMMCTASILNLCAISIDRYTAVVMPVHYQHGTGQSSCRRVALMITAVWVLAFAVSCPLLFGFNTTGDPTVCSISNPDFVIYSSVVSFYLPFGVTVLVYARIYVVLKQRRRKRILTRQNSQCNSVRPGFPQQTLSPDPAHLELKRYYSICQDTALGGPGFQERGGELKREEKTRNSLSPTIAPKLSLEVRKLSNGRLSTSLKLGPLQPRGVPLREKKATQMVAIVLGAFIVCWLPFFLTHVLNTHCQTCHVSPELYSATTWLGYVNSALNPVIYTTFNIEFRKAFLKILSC
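Cells plated overnight at 1500 cells/well, then exposed to library compounds with dopamine controls for 90 minutes at 37 degrees C. DiscoveRx reagent added for 30–60 minutes at room temperature; luminescence read, quantitative HTS format.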
DRD3 agonist = qHTS of D3 Dopamine Receptor Agonist: qHTS; max activation, %; D3R DiscoveRx beta-arrestin cells, luminescence, 90 min; D(3) dopamine receptor (Homo sapiens), P35462; hit rate 0.58% among 410,000; in the data active = max activation above about 30%; note: 0% is about no effect
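Cells at 1500/well, incubated overnight, then treated with pinned compounds (dopamine as control) for 90 min at 37 degrees C. DiscoveRx reagent added for 30 - 60 minutes at room temperature; luminescence read.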
SW480 rerep = A quantitative high throughput screen for small molecules that induce DNA re-replication in SW480 colon adenocarcinoma cells; hit rate 1.8% among 340,000; SW480 DNA re-replication, Hoechst DNA content imaging, 48 h; Potency, µM (titrated, usually from 46.1 µM), without a hit: at the top dose re-replication activation, most hits filed as activators; AID 624297, 2012; note: potency is the fitted concentration of half-maximal effect; % of control where 0% means no effect; nearly all actives have a fitted effect of over 55% in size
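Hoechst fluorescence of nuclei (405 nm excitation, 500-530 nm emission) measured by plate-scanning imager after 48 hr compound exposure at 37 C; re-replication scored as increased number of nuclei with elevated intensity.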
KB-3-1 tox = qHTS assay for MDR1-selective chemotherapeutics: Primary screen using the parental adenocarcinoma cell KB-3-1 | KB-3-1 viability, CellTiter-Glo ATP luminescence, 72 h | Potency, µM (doses to about 46.1 µM), hits mostly cytotoxic | hit rate 1.4% among 400,000; note: potency is the fitted concentration of half-maximal effect; % is set by controls: 0 for no effect and ±100 for the full control effect; nearly all actives have a fitted effect of over 60% in size
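Cells are dispensed, compounds pinned in, plates held at 37 °C for 72 h, then CellTiter-Glo is added and luminescence read after 10 minutes. Cell line: parental KB-3-1 in phenol-red-free DMEM, 10% FBS.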
KB-V1 cytotox = qHTS assay for MDR1-selective chemotherapeutics: Primary screen using the drug-selected MDR subline cells KB-V1; KB-V1 MDR cells viability, CellTiter-Glo, 72 h; Potency, µM (doses to about 46.1 µM), usual class: cytotoxic; hit rate 3.4% among 400,000; AID 1347076, 2019; note: potency is the fitted concentration of half-maximal effect; % is set by controls: 0 for no effect and ±100 for the full control effect; nearly all actives have a fitted effect of over 60% in size
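KB-V1, DMEM (no phenol red) + 10% FBS; cpd pin-transferred, titration series; 72 h, 37 degrees C; CellTiter-Glo, luminescence. Data normalized, curve-fit.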
* marks the source's active call; other numbers are inactive results; i = inactive; ? = inconclusive; . = no result shown; [ ] = another dose, or the depositor's remark. Unless noted, calls come from the whole dose curve; as a rule, active = well fitted curve in the direction sought with a large enough effect; inconclusive = small, poorly fitted or top-dose-only effect, or another doubt; inactive = no such curve, though single readings can be large; an effect the other way counts as inactive or inconclusive.

SMILES	MCF10A rerep	D3 antag	DRD3 agonist	SW480 rerep	KB-3-1 tox	KB-V1 cytotox
COc1ccc(OC)c(/C=N\NC(=O)c2cc3c(ccc4ccccc43)o2)c1	?	22	-11	15%	i	i
Cc1ccc(S(=O)(=O)NCC2CCC(C(=O)NCCc3ccc(Cl)cc3)CC2)cc1 (stereo unspecified)	.	.	-8	.	.	.
O=[N+]([O-])c1ccccc1/C=N\N1CCN(c2ccccc2)CC1	14%	21	1	1%	i	i
COC(=O)CN1C(=O)C(O)(c2c(C)[nH]c3ccccc23)c2ccccc21 (stereo unspecified)	.	.	-9	.	i	i
Clc1cccc(N2CCN(CCCN3CCN(c4ccccc4)CC3)CC2)c1	?	-79*	-4	?	?	i
O=S(=O)(c1cccs1)N1CCN(CC(O)COc2cccc(Br)c2)CC1 (stereo unspecified)	14%	?	2	?	?	15µM*
Cc1ccc(NC(=O)CN(C)S(=O)(=O)c2ccc3c(c2)n(C)c(=O)c(=O)n3C)cc1F	.	.	5	.	i	i
Cc1cc(C)nc(NC2=NCC(=O)N2c2cccc(Cl)c2)n1	16%	16	-1	-4%	i	21µM*
Cc1cccc(Cc2c(C)nc3nc(SCC(=O)NCc4ccco4)nn3c2C)c1	14%	2	3	-7%	?	?
CC(C)(C)c1ccc(C(=O)Nc2cc(-c3ccccc3)nn2-c2ccccc2)cc1	.	.	5	.	i	i
c1ccc(-c2ccccc2OCCN2CCCC2)cc1	9%	-63*	-23	1%	i	i
COC(=O)N1CCc2c(sc(NC(=O)C3=COCCO3)c2C#N)C1	2.1µM*	12	-11	1.5µM*	2.3µM*	?
CC1C2=C(CC(C)(C)CC2=O)NC2=C1C(=O)CC(C)(C)C2	5.8µM*	-5	0	-106%	i	i
COc1cccc(NC(=O)c2sc3nc(C)c(C(=O)Nc4ccc(C)cc4C)c(-c4ccccc4Cl)c3c2N)c1	.	.	-17	.	.	.
C[C@H](CO)N1C[C@H](C)[C@H](CN(C)Cc2cccc(O)c2)OCc2ccccc2-c2c(n(C)c3ccccc23)C1=O	.	24	45*	.	?	?
CC(=O)c1ccc(-c2cnc3c(NC=O)cc(-c4ccccc4Oc4ccccc4)cn23)cc1	.	-5	1	.	12µM*	?
O=C(c1ccc2c3n(nc2c1)-c1ccc(Cl)cc1CO3)N1CCOCC1	11%	3	0	-5%	i	?
COc1ccc(NC(=O)c2c(NCc3cccc(F)c3)sc3c2CCC3)c(OC)c1	.	.	0	.	i	i
COC(=O)C1=CN(c2ccc3c(c2)OCO3)C(N)=C(C#N)C1c1ccc(-c2ccccc2)cc1 (stereo unspecified)	.	?	-5	.	4.6µM*	3.7µM*
Cc1cccc(N2CCN(S(=O)(=O)c3ccc4c(c3)C(C(C)C)C(=O)N4)CC2)c1C (stereo unspecified)	.	.	1	.	?	?
OCc1cc(Br)ccc1OCc1nc2ccccc2s1	1%	6	-1	-9%	i	5.2µM*
Cc1ccc(CN2C(=O)S/C(=C\c3ccccc3OCC(=O)O)C2=O)cc1	3%	14	-1	-15%	i	i
CC1=CSC2=NC(=O)/C(=C\c3cccn3-c3ccc([N+](=O)[O-])cc3)C(=N)N12	?	?	5	?	i	2.9µM*
N/C(=N\c1nnc(-c2ccncc2)s1)Nc1ccc(Cl)c(Cl)c1	.	.	.	.	i	i
COc1ccc(OCC(=O)OCc2cc(=O)n3nc(C4CCCCC4)sc3n2)cc1	.	.	5	.	i	i
SMILES	MCF10A rerep	D3 antag	DRD3 agonist	SW480 rerep	KB-3-1 tox	KB-V1 cytotox
COc1ccc(-c2cc(C)no2)cc1S(=O)(=O)N1CCN(c2cccc(C)c2)C(C)C1 (stereo unspecified)	?	6	-14	-3%	12µM*	?
COc1cc(C(=O)N2CCN(c3ccccc3Cl)CC2)ccc1OCC(=O)N1CCOCC1	-6%	-1	2	-15%	i	i
CC(=O)n1cc([C@@H]2C=C(C(=O)N3CCN(Cc4ccccc4)CC3)O[C@H](OCc3ccc(CO)cc3)C2)c2ccccc21	?	-61*	-62	1%	?	?
Cc1ccc(-c2nnc(Nc3ccc(F)cc3)c3ccccc23)cc1S(=O)(=O)NC(C)C	.	.	3	.	i	i
COc1ccc(Cl)cc1C(=O)NCc1ccco1	-5%	-9	1	-18%	i	i
Cc1nn(C)c2c1c(C(F)(F)F)cc(=O)n2CC(=O)N1CCCCC1C (stereo unspecified)	.	.	2	.	i	i
COc1ccc2[nH]c(C(O)C(O)c3nc4c(OC)c(OC)ccc4[nH]3)nc2c1OC (stereo unspecified)	.	.	.	.	i	i
Cc1noc(C)c1CSc1ccccc1C(=O)N1CCN(c2ccccc2)CC1	?	-2	7	-5%[9.22 µM]	i	i
COc1ccc(Cl)cc1NC(=O)c1cc2nc(-c3ccc4c(c3)OCO4)cc(C(F)(F)F)n2n1	.	.	4	.	i	i
COc1ccc(N(C(=O)CCl)C(C(=O)NCCc2ccccc2)c2cccs2)cc1Cl (stereo unspecified)	6.5µM*	-8	-12	?	8.2µM*	13µM*
CCC(=O)c1ccc(OCC(=O)N2CCc3cc(OC)c(OC)cc3C2)cc1	-4%	15	-5	0%	i	i
NNc1ccc2nnc(C(F)(F)C(F)(F)C(F)(F)F)n2n1	0%	7	-8	2%	i	?
N#CC1=C(N)Oc2cc(N)ccc2C1c1ccc(Cl)cc1 (stereo unspecified)	?	-8	-5	?	i	i
COC(=O)c1ccccc1NC(=O)CCS(=O)(=O)c1nc(-c2ccc3c(c2)OCO3)cc(C(F)(F)F)n1	.	.	-17	.	.	.
Cc1cc(C)n2nc(C)c(-c3ccc(Cl)cc3)c2n1	-3%	6	5	-49%	?	i
CC(=O)C1=C(O)C(=O)N(Cc2cccnc2)C1c1ccc(Cl)cc1 (stereo unspecified)	-7%	-50*	35*	-2%	i	i
CCc1nc(-c2ccc(OC)c(OC)c2)cc2cc(OC)c(OC)cc12	7%	53	36*	-3%	i	?
CCOC(=O)c1c(NC(=O)c2cccs2)sc(CC)c1-c1cccs1	?	31	62*	12%	i	18µM*

Bioassay records from PubChem.
